This is a sample that favours compounds with a hit; in the whole collection about 4.7% have one here.
D1 antag – human D1 dopamine receptor antagonism. AID 504652. hit rate 3.2% among 360,000. HEK293 TREx D1 cells, calcium flux, dopamine EC80; stronger effect = lower value. P21728. activity change, negative = inhibition, % at 10 µM; in the data active = activity change below about -30%
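Cells carrying a force-coupled, tetracycline-inducible human D1 receptor report calcium flux. Each well gets a 10 s baseline, compound with 180 s monitoring, then an EC80 dopamine stimulus with a second 180 s kinetic read.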
D1 PAM – potentiators of human D1 dopamine receptor; hit rate 0.036% among 360,000; HEK293 TREx D1 cells, calcium flux, dopamine EC20 potentiation; P21728; potentiation, % at 10 µM; AID 504651; in the data active = potentiation above about 30%
TRHR agonist – activates the human TRH receptor. P34981. TRHR cells, calcium flux fluo-8, FDSS agonist mode. activation, % at 2 µM. hit rate 0.18% among 360,000. AID 493084
Target sequence (P34981 whole entry, looked up): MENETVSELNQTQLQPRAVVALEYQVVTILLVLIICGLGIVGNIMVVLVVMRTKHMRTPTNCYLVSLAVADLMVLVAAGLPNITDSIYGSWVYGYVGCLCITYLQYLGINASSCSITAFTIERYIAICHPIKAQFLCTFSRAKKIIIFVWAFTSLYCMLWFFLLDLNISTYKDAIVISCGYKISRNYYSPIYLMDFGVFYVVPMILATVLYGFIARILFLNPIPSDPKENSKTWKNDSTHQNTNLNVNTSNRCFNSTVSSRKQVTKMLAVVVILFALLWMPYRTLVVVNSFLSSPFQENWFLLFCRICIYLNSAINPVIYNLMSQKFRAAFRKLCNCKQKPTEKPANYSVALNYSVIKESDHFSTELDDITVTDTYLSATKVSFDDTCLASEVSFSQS
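TRHR-expressing cells loaded with fluo-8 calcium dye; 23 nL library compound pin-transferred, kinetic FDSS fluorescence (Ex 480/Em 530) recorded about 180 s for agonist-induced calcium release, before a 10 nM TRH EC20 addition for potentiator mode.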
D1 agonist – activates the human D1 dopamine receptor; P21728; HEK293 T-REx D1 cells, calcium flux, agonist mode; activation, % at 2 µM; hit rate 1% among 360,000
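Inducible HEK293 T-REx D1 cells, force-coupled to calcium signalling, were plated at 4000 cells/well with tetracycline and held overnight at 30 C. After no-wash calcium dye loading, compound-evoked calcium rise over 180 s flagged agonists.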
TRHR PAM – allosteric enhancers of human TRH receptor. enhancement, % at 2 µM. AID 493056. P34981. TRHR cells, fluo-8 calcium fluorescence, EC20 TRH enhancement. hit rate 0.66% among 360,000; in the data active = enhancement above about 30%
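TRHR-expressing cells loaded with fluo-8 calcium dye were read kinetically (ex 480/em 530) during compound addition, then stimulated with an EC20 of TRH (10 nM final). Enhancement of the Gq-mediated intracellular calcium response was scored.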
Large screens that a line does not name were inactive; ! = not active in a repeat. Rule as the data show it, unless noted: active = activation above about 30%; inactive = the rest.

NC1=NC(=Nc2ccc(S(=O)(=O)N3CCOCC3)cc2)c2ccccc21	D1 antag -33
O=[N+]([O-])c1ccc(COc2ccccc2/C=N/O)cc1	D1 antag -49
Cc1cc(=O)n(CC(=O)N2CCN(c3ccccc3F)CC2)c2c1c(C)nn2C	D1 antag -30.1
COc1ccccc1CCC(=O)Nc1ccc2c(c1)CN(CCCn1cccn1)CC2	none
COc1ccc2nc(SCC(=O)N3CC(=O)Nc4ccccc43)c(C#N)cc2c1	D1 antag -30.2, D1 agonist 32.3
CC(=O)c1cccc(NC(=O)CCC(=O)c2ccc(F)cc2)c1	none
O=C(NCc1nc2cccnc2n1Cc1ccc(F)cc1)c1ccccc1C(F)(F)F	none
CCCCCCCCCCOC(=O)Cn1c(COc2ccccc2OC)[n+](C)c2ccccc21	D1 agonist 182.6
O=C(c1ccc2ccccc2c1)C1CCCN(S(=O)(=O)c2cccnc2)C1 (centres undefined)	D1 antag -53
CC1CCCCN1S(=O)(=O)c1ccc(S(=O)(=O)N2CCN(C)CC2)cc1 (centres undefined)	none (no result: D1 PAM)
COc1ccccc1N1CCN(C(=O)c2c(C)oc3ncn(C)c(=O)c23)CC1	D1 antag -35.3
CCOc1ccc(C(=O)c2ccncc2)cc1	none
O=C(c1nc2n(n1)C(c1ccc(Cl)cc1)C=C(c1ccccc1)N2)N1CCOCC1 (centres undefined)	TRHR agonist 33
Cc1ccc(CN2C3CCCC2CC(NC(=O)c2ccc(C)cc2)C3)cc1 (centres undefined)	D1 antag -68
O=C(COC(=O)c1cc(S(=O)(=O)N2CCOCC2)ccc1F)Nc1ccc(Cl)cn1	none
CC(=O)c1ccc(NC(=O)c2sc(-n3nc(C)c(CCC(C)C)c3C)nc2C)cc1	none
CCn1cc(C(=O)NCc2ccccc2Cl)c(=O)c2cc(S(=O)(=O)N3CCCCCC3)ccc21	D1 antag -62
N#Cc1cc([N+](=O)[O-])ccc1N1CCN(c2ccccc2O)CC1	D1 antag -30
COc1ccc(NC(=O)N(C(C)C)C2CCN(C(C)=O)CC2)c(OC)c1	none
Cc1[nH]c(C)c(S(=O)(=O)N(Cc2ccccc2)C(C)C)c1C(=O)N1CCCC1	D1 antag -34
CCOc1c2ccc(C(=O)NCCc3cccs3)cc2nn1CC	none
CC(C)COc1cccc(C(=O)Nc2ccc(-c3nc4ncccc4o3)cc2)c1	none
COc1cc(CNCc2ccccn2)ccc1OCc1c(Cl)cccc1Cl	D1 agonist 41
O=C(NCc1ccncc1)c1cccc(S(=O)(=O)Nc2ccc(SC(F)F)cc2)c1	none
O=c1c2sc3ccccc3c2n(Cc2ccc(F)cc2Cl)c(=O)n1Cc1ccccc1	none
N#CCCn1c(=O)n(CCC#N)c2ccccc21	D1 antag -38
Cc1c(Cl)cccc1Nc1sc(C(=O)c2ccccc2)c(N)c1S(=O)(=O)c1ccccc1	none
COCCC(=O)N1CCC(n2nccc2NC(=O)c2ccccc2C)CC1	none
C=CCNC(=O)CN1CCC(O)(c2ccc(F)cc2)CC1	none
CC(C)(C)NC(=O)CN(C(=O)C1CSC(=O)C1)c1ccc2c(c1)OCCO2 (centres undefined)	D1 antag -36
Cc1ccc(NC(=O)Nc2ccc3c(c2)N(C)C(=O)CS3)cc1C	D1 antag -44 (no result: D1 PAM)
Cc1ccc(C)c(NC(=O)CCN2CCN(c3ccccc3F)CC2)c1	D1 antag -38
COC(=O)CCC(=O)c1ccc(OC)c(Cl)c1	D1 antag -34
Cc1cccc(OCCCCNCc2ccccc2)c1	none
Cc1cc(C)cc(Nc2nnc(-n3nc(C)cc3C)c3ccccc23)c1	none
Cc1c(C(=O)N2CCN(CCc3ccccc3)CC2)oc2ccccc12	D1 antag -32.0
Cc1ccc(S(=O)(=O)N(CCC(=O)N2CCOCC2)c2ccccc2)cc1	none
COc1cccc(CNC(=O)CCCNS(=O)(=O)c2cccs2)c1	D1 antag -91.6
O=[N+]([O-])c1ccccc1N/N=C/c1c[nH]c2ccccc12	D1 antag -71
Cc1ccccc1CNC(=O)C(=O)NCCC1CCCCN1S(=O)(=O)c1cccs1 (centres undefined)	none
COc1ccc(/C=C/C(=O)OCC(=O)Nc2ccc3[nH]c(=O)[nH]c3c2)cc1OC	D1 antag -32
CN(Cc1ccccc1)S(=O)(=O)c1ccc(OCC(=O)N2CCOCC2)cc1	D1 antag -32
CN1C(=O)/C(=C/c2coc3ccc(O)cc3c2=O)SC1=S	none
CCc1ccc(C(=O)COC(=O)c2cnc(C)cn2)cc1	D1 antag -33
CC(C)(C)/C=N/NC(=O)CNC(=O)c1ccc2c(c1)OCCO2	none
COC(=O)c1ccc(NC(=O)CC2C(=O)N(c3cccc(OC)c3)C(=O)N2C(C)C)cc1 (centres undefined)	D1 antag -32
CN1CC2(C)OC(=O)C(Cl)=C2CC1c1ccccc1 (centres undefined)	D1 antag -55
Oc1ccc(C2C[C@H]3CC[C@@H]2C3)cc1O (some centres undefined)	none
Cc1cc(Nc2cccc(C)c2C)n2cnnc2n1	none
Cc1ccc(OCCCCNC2CCCCC2)c(C)c1	D1 agonist 56.8
Cc1ccc(OCCN(C)C(=O)C2CCC(=O)N(Cc3ccccc3F)C2)cc1 (centres undefined)	none
CCCc1noc(-c2ccc(NCc3ccccc3OC)c([N+](=O)[O-])c2)n1	none
Cc1ccc(C)c(C(=O)COC(=O)CCN2C(=O)C3C4CCC(C4)C3C2=O)c1 (centres undefined)	D1 antag -45.0
O=C(c1n[nH]c2ccccc12)N1CCOCC1	none (no result: D1 antag)
O=C(Nc1ccccc1N1CCN(C(=O)c2ccccc2)CC1)c1ccccc1Cl	D1 antag -45
Cc1ccc(NC(=O)COC(=O)C2CCC2)cc1S(=O)(=O)N1CCCCC1	D1 antag -32.0
CC(=O)OCC1(C)CN(c2ccccc2)N(C(=O)c2ccc(C(C)(C)C)cc2)C1=O (centres undefined)	D1 antag -63.8
C=CCN1C(=O)CN=C1Nc1ccc(F)cc1	none
CCOc1ccc(C(=O)NC(C(=O)NCCc2ccc(OC(F)F)cc2)C(C)C)cc1 (centres undefined)	none
CSC1=NC2(CCN(C(=O)NC3CCCCC3)CC2)N=C1c1ccc(C)c(C)c1	none
Nc1nonc1-n1nnc(C(=O)N/N=C/c2ccoc2)c1CSc1ccc(Cl)cc1	D1 antag -40
O=C(Nc1ccccc1)C1CCCN(C(=O)c2ccc(F)cc2)C1 (centres undefined)	none
CCCc1cc(C(=O)OCC(=O)N(CCC)c2c(N)n(Cc3ccccc3)c(=O)[nH]c2=O)sc1C	D1 PAM 39.6
COc1ccc(CCNC(=O)CN2C(=O)COc3ccc(S(=O)(=O)N4CCOCC4)cc32)cc1OC	D1 antag -52.2
O=C(NC1CCCC1)C(c1ccsc1)N(C(=O)Cc1cccs1)c1cccc(F)c1 (centres undefined)	D1 antag -32
COc1ccc(Nc2cc(Nc3cccc(OC)c3)ncn2)cc1	none
